The campaign covered roughly 5,500 compounds. About 2,000 (36%) were called active. About 18% were inconclusive and are not listed. No stated cut-off is given here; in the data, active means normalized growth mostly below about 0.91 (no sharp cut-off); inconclusive means no clear call, values can overlap the other calls; inactive means mostly above about 0.92. The list shows a part of the results.
Experiment: chemical genetic growth profiling, strain panel (AID 1159580);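 further: tested at 20 µM; growth read once vehicle control cultures reached saturation at 30 °C; 1 = growth at the plate median or of vehicle wells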
Details: growth OD

Measured: normalized growth

O=c1c(-c2cc(O)c(O)c(O)c2)coc2cc(O)c(O)c(O)c12
active: S. cerevisiae deletion strains, locus YJR043C, strain POL32, stronger effect = lower value 0.752 | S. cerevisiae deletion strains, locus YKL190W, strain CNB1, stronger effect = lower value 0.86 | S. cerevisiae deletion strains, locus YLR039C, strain RIC1, stronger effect = lower value 0.626 | S. cerevisiae deletion strains, locus YLR058C, strain SHM2, stronger effect = lower value 0.377 | S. cerevisiae deletion strains, locus YLR342W, strain FKS1 (second series), stronger effect = lower value 0.648 | S. cerevisiae deletion strains, locus YLR357W, strain rsc2, stronger effect = lower value 0.753 | S. cerevisiae deletion strains, locus YLR371W, strain rom2, stronger effect = lower value 0.885 | S. cerevisiae deletion strains, locus YLR418C, strain cdc73, stronger effect = lower value 0.797 | S. cerevisiae deletion strains, locus YML016C, strain PPZ1, stronger effect = lower value 0.853 | S. cerevisiae deletion strains, locus YML032C, strain rad52, stronger effect = lower value 0.905 | S. cerevisiae deletion strains, locus YML120C, strain ndi1, stronger effect = lower value 0.747 | S. cerevisiae deletion strains, locus YMR058W, strain fet3, stronger effect = lower value 0.761 | S. cerevisiae deletion strains, locus YMR231W, strain pep5, stronger effect = lower value 0.821 | S. cerevisiae deletion strains, locus YNL067W, strain RPL9B, stronger effect = lower value 0.841 | S. cerevisiae deletion strains, locus YNL153C, strain GIM3, stronger effect = lower value 0.582 | S. cerevisiae deletion strains, locus YNL209W, strain ssb2, stronger effect = lower value 0.804 | S. cerevisiae deletion strains, locus YNR052C, strain pop2, stronger effect = lower value 0.695 | S. cerevisiae deletion strains, locus YOL147C, strain pex11, stronger effect = lower value 0.865 | S. cerevisiae deletion strains, locus YOR061W, strain CKA2, stronger effect = lower value 0.87 | S. cerevisiae deletion strains, locus YOR069W, strain VPS5, stronger effect = lower value 0.926 | S. cerevisiae deletion strains, locus YOR106W, strain vam3, stronger effect = lower value 0.686 | S. cerevisiae deletion strains, locus YOR144C, strain elg1, stronger effect = lower value 0.915 | S. cerevisiae deletion strains, locus YOR270C, strain vph1, stronger effect = lower value 0.572 | S. cerevisiae deletion strains, locus YOR290C, strain snf2, stronger effect = lower value 0.344 | S. cerevisiae deletion strains, locus YPL051W, strain arl3, stronger effect = lower value 0.817 | S. cerevisiae deletion strains, locus YPL078C, strain atp4, stronger effect = lower value 0.856 | S. cerevisiae strains, strain wild type, stronger effect = lower value 0.78
inactive: S. cerevisiae deletion strains, locus YJL187C, strain SWE1, stronger effect = lower value 0.975 | S. cerevisiae deletion strains, locus YJR075W, strain HOC1, stronger effect = lower value 0.929 | S. cerevisiae deletion strains, locus YKL009W, strain mrt4, stronger effect = lower value 1.07 | S. cerevisiae deletion strains, locus YKL068W, stronger effect = lower value 1.01 | S. cerevisiae deletion strains, locus YKL085W, strain MDH1 (second series), stronger effect = lower value 1.02 | S. cerevisiae deletion strains, locus YKL085W, strain MDH1, stronger effect = lower value 1.02 | S. cerevisiae deletion strains, locus YKL160W, strain elf1, stronger effect = lower value 0.952 | S. cerevisiae deletion strains, locus YKR001C, strain vps1, stronger effect = lower value 0.987 | S. cerevisiae deletion strains, locus YKR026C, strain gcn3, stronger effect = lower value 0.995 | S. cerevisiae deletion strains, locus YKR091W, strain srl3, stronger effect = lower value 1.02 | S. cerevisiae deletion strains, locus YLL001W, strain dnm1, stronger effect = lower value 0.965 | S. cerevisiae deletion strains, locus YLL026W, stronger effect = lower value 1.01 | S. cerevisiae deletion strains, locus YLL041C, strain sdh2, stronger effect = lower value 1 | S. cerevisiae deletion strains, locus YLR027C, strain aat2, stronger effect = lower value 0.974 | S. cerevisiae deletion strains, locus YLR102C, strain apc9, stronger effect = lower value 1 | S. cerevisiae deletion strains, locus YLR221C, strain rsa3, stronger effect = lower value 0.981 | S. cerevisiae deletion strains, locus YLR258W, strain gsy2, stronger effect = lower value 0.988 | S. cerevisiae deletion strains, locus YLR262C, strain YPT6 (second series), stronger effect = lower value 0.889 | S. cerevisiae deletion strains, locus YLR262C, strain YPT6, stronger effect = lower value 0.758 | S. cerevisiae deletion strains, locus YLR268W, strain sec22, stronger effect = lower value 0.898 | S. cerevisiae deletion strains, locus YLR320W, strain mms22, stronger effect = lower value 0.941 | S. cerevisiae deletion strains, locus YLR330W, strain CHS5, stronger effect = lower value 0.93 | S. cerevisiae deletion strains, locus YLR342W, strain FKS1, stronger effect = lower value 0.954 | S. cerevisiae deletion strains, locus YLR370C, strain arc18, stronger effect = lower value 0.911 | S. cerevisiae deletion strains, locus YLR384C, strain iki3, stronger effect = lower value 1 | S. cerevisiae deletion strains, locus YML124C, strain tub3, stronger effect = lower value 0.99 | S. cerevisiae deletion strains, locus YMR078C, strain ctf18, stronger effect = lower value 0.994 | S. cerevisiae deletion strains, locus YMR125W, strain sto1, stronger effect = lower value 1.06 | S. cerevisiae deletion strains, locus YMR129W, stronger effect = lower value 1.03 | S. cerevisiae deletion strains, locus YMR205C, strain PFK2, stronger effect = lower value 0.961 | S. cerevisiae deletion strains, locus YMR223W, strain ubp8, stronger effect = lower value 0.94 | S. cerevisiae deletion strains, locus YMR307W, strain GAS1, stronger effect = lower value 0.638 | S. cerevisiae deletion strains, locus YNL071W, strain lat1, stronger effect = lower value 1.01 | S. cerevisiae deletion strains, locus YNL233W, strain BNI4, stronger effect = lower value 0.876 | S. cerevisiae deletion strains, locus YNL248C, strain rpa49, stronger effect = lower value 0.935 | S. cerevisiae deletion strains, locus YNL250W, strain rad50, stronger effect = lower value 0.998 | S. cerevisiae deletion strains, locus YNL271C, strain bni1, stronger effect = lower value 0.986 | S. cerevisiae deletion strains, locus YNL298W, strain CLA4, stronger effect = lower value 0.974 | S. cerevisiae deletion strains, locus YNL307C, strain MCK1, stronger effect = lower value 0.986 | S. cerevisiae deletion strains, locus YNL322C, strain KRE1 (second series), stronger effect = lower value 1.01 | S. cerevisiae deletion strains, locus YNR049C, strain mso1, stronger effect = lower value 1.01 | S. cerevisiae deletion strains, locus YOL012C, strain htz1 0.414 | S. cerevisiae deletion strains, locus YOR001W, strain rrp6, stronger effect = lower value 0.949 | S. cerevisiae deletion strains, locus YOR070C, strain gyp1, stronger effect = lower value 0.978 | S. cerevisiae deletion strains, locus YOR080W, strain dia2, stronger effect = lower value 0.975 | S. cerevisiae deletion strains, locus YOR083W, strain WHI5, stronger effect = lower value 0.903 | S. cerevisiae deletion strains, locus YOR136W, strain idh2, stronger effect = lower value 0.987 | S. cerevisiae deletion strains, locus YOR184W, strain ser1, stronger effect = lower value 0.88 | S. cerevisiae deletion strains, locus YOR265W, strain rbl2, stronger effect = lower value 1 | S. cerevisiae deletion strains, locus YOR316C, strain cot1, stronger effect = lower value 1 | S. cerevisiae deletion strains, locus YPL055C, strain LGE1, stronger effect = lower value 0.783 | S. cerevisiae deletion strains, locus YPL106C, strain sse1, stronger effect = lower value 0.91 | S. cerevisiae deletion strains, locus YPL240C, strain hsp82, stronger effect = lower value 0.988 | S. cerevisiae deletion strains, locus YPL241C, strain CIN2, stronger effect = lower value 0.948 | S. cerevisiae deletion strains, locus YPR119W, strain clb2, stronger effect = lower value 1.02 | S. cerevisiae deletion strains, locus YPR141C, strain kar3, stronger effect = lower value 1 | S. cerevisiae deletion strains, locus YPR163C, strain tif3, stronger effect = lower value 0.998 | S. cerevisiae deletion strains, locus YPR167C, strain met16, stronger effect = lower value 1.01 | S. cerevisiae deletion strains, strain wtn01, stronger effect = lower value 0.934

Reference: PubChem BioAssay AID1159580 (chemical genetic matrix, 2015)
